Records with an inconclusive call do not appear. Unmarked numbers belong to inactive results. The source made the active and inactive calls. Calls follow the shape of the dose curve; as a rule, active = well fitted cell-killing curve with a large enough effect; inconclusive = small, poorly fitted or top-dose-only effect, or effect the other way; inactive = no such curve, though single readings can be large or run the other way.
% is scaled to controls: 0 for no effect and ±100 for the full control effect; potency is read from the fitted curve at half-maximal effect.

The nature of this test: qHTS assay to identify small molecule inhibitors of chordoma cells - UCH-1 (AID 1259355). Also: nearly all actives have a fitted effect of over 55% in size. The settings on record: UCH-1 chordoma viability, CellTiter-Glo, 48 h, combination, with auranofin plus four topoisomerase inhibitors; series mostly up to 46.1 µM; activity, negative = inhibition: at the top concentration. The procedure, abridged: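 Screening used approved and investigational drugs in 15-point titration against 800 seeded cells per well. A fixed combination of auranofin with camptothecin, doxorubicin, rubitecan and topotecan followed compound addition, and growth was scored by CellTiter-Glo after 48hr.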
Background: qHTS replaces the single test concentration by a dilution series.
For `CC[C@H]1NC(=O)[C@@H](NC(=O)c2ncccc2O)[C@@H](C)OC(=O)[C@H](c2ccccc2)NC(=O)[C@@H]2CC(=O)CCN2C(=O)[C@H](Cc2ccccc2)N(C)C(=O)[C@@H]2CCCN2C1=O`, the “activity, negative = inhibition” value was -4.26%.
For `NC(=O)c1ccc[n+]([C@@H]2O[C@H](COP(=O)([O-])OP(=O)(O)OC[C@H]3O[C@@H](n4cnc5c(N)ncnc54)[C@H](O)[C@@H]3O)[C@@H](O)[C@H]2O)c1`, the “activity, negative = inhibition” value is -18.8% [at 20.6 µM].
Same read-out and setting: the same measure for `CC1(C)S[C@@H]2[C@H](NC(=O)C3(N)CCCCC3)C(=O)N2[C@H]1C(=O)O`: -15%; for `C=CC(=O)O`: 11.9%; for `Cc1cc(=O)c(C(=O)N[C@@H](C(=O)N[C@@H]2C(=O)N3C(C(=O)O)=C(CSc4nnnn4C)CS[C@H]23)c2ccc(O)cc2)c[nH]1`: -23.1%.
The same measure, in the same setting: the same measure for `Cn1nnnc1SCC1=C(C(=O)O)N2C(=O)[C@@H](NC(=O)[C@H](O)c3ccccc3)[C@H]2SC1`: -28.7% [at 20.6 µM]; for `NCC[C@H](O)C(=O)N[C@@H]1C[C@H](N)[C@@H](O[C@H]2O[C@H](CN)[C@@H](O)[C@H](O)[C@H]2O)[C@H](O)[C@H]1O[C@H]1O[C@H](CO)[C@@H](O)[C@H](N)[C@H]1O`: -7.31%.
Still for that read-out and setting: in the case of `CCCCCCCCCC(=O)NO` it was 4.81%.
`C[N+]1(C)[C@@H]2CC(OC(=O)C(O)(c3cccs3)c3cccs3)C[C@H]1[C@@H]1O[C@@H]12` (stereo partly drawn): the “activity, negative = inhibition” value is -19.8%.
Consider `Cc1c(N)nc([C@H](CC(N)=O)NC[C@H](N)C(N)=O)nc1C(=O)N[C@H](C(=O)N[C@H](C)[C@@H](O)[C@H](C)C(=O)N[C@H](C(=O)NCCc1nc(-c2nc(C(=O)NCCCCN=C(N)N)cs2)cs1)[C@@H](C)O)[C@@H](O[C@@H]1O[C@@H](CO)[C@@H](O)[C@H](O)[C@@H]1O[C@H]1O[C@H](CO)[C@@H](O)[C@H](OC(N)=O)[C@@H]1O)c1cnc[nH]1`, for which the “activity, negative = inhibition” value was -32.7%.
With `NC(=S)NS(=O)(=O)c1ccc(N)cc1`, the “activity, negative = inhibition” value is 0.42%.
The same measure, in the same setting: the same measure for `OC[C@H]1O[C@@](CO)(O[C@H]2O[C@H](CO)[C@@H](O)[C@H](O)[C@H]2O)[C@@H](O)[C@@H]1O`: 0.107%; for `CC(C)Cc1ccc([C@@H](C)C(=O)NS(C)(=O)=O)cc1`: -4.88%; for `CCCCCCCCCCCC(=O)OC[C@@H](O)C1OC[C@H](O)[C@H]1O` (stereo partly drawn): -10.3%.
The same measure, in the same setting: in the case of `CCC(O)c1ccccc1` (stereo not drawn) it was -14%; in that of `NC(N)=NCC1COc2ccccc2O1` (stereo not drawn), -6.13%.
On to `CCCCCCCCCCCCCCCCCC[N+](C)(C)CCC[Si](OC)(OC)OC`, for which the “activity, negative = inhibition” value was 9.36%.
The same measure, in the same setting: in the case of `C=CC[N@@+]12CC[C@@]34c5ccccc5N5/C=C6/[C@H]7C[C@H]8[C@@]9(CC[N@@+]8(CC=C)C/C7=C/CO)c7ccccc7N(/C=C(/[C@@H](C[C@@H]31)/C(=C\CO)C2)[C@H]54)[C@@H]69` it was 15.5% [at 20.6 µM]; in that of `NC(=O)[C@@H]1C[C@]2(NC(=O)NC2=O)c2cc(F)ccc2O1`, -5.57%.
For `CN(CCO)CC(O)Cn1cnc2c1c(=O)n(C)c(=O)n2C` (stereo not drawn) (tested in a mixture with another compound), the “activity, negative = inhibition” value is -7.67%.
As to `COC1=C(OC)C(=O)C(C/C=C(\C)CC/C=C(\C)CC/C=C(\C)CC/C=C(\C)CC/C=C(\C)CC/C=C(\C)CC/C=C(\C)CC/C=C(\C)CC/C=C(\C)CCC=C(C)C)=C(C)C1=O`, the “activity, negative = inhibition” value was -1.43%.
As to `CC(=O)OCC1=C(C(=O)O)N2C(=O)[C@@H](NC(=O)Cc3ccccc3)[C@H]2SC1`, the “activity, negative = inhibition” value was -2.49%.
The same measure, in the same setting: the same measure for `CCCC(=O)O`: -11.3%.
Regarding `COc1ccc(/C=N/NC(=O)c2ccncc2)c(C(=O)O)c1OC`, the “activity, negative = inhibition” value was -0.361%.
For the compound `CC(=O)N[C@@H]([C@@H](O)[C@H](O)[C@H](O)CO)[C@@H](O)CC(=O)C(=O)O`, the “activity, negative = inhibition” value is -0.517%.
In the case of `NC(=O)OCC(O)COc1ccc(Cl)cc1` (stereo not drawn), the “activity, negative = inhibition” value is -19.1% [at 20.6 µM].
On the same count and under the same terms, the same measure for `OC1OC[C@@H](O)[C@H](O)[C@@H]1O` (stereo partly drawn): -23.1%; for `O=C(O)[C@H]1CN(C/C=C/P(=O)(O)O)CCN1`: -8.32%; for `CCCC(=O)Nc1c(I)cc(I)c(CC(CC)C(=O)O)c1I` (stereo not drawn): 2.21%.
For `O=C(OC[C@H]1O[C@@H](OC(=O)c2cc(O)c(O)c(OC(=O)c3cc(O)c(O)c(O)c3)c2)[C@H](OC(=O)c2cc(O)c(O)c(OC(=O)c3cc(O)c(O)c(O)c3)c2)[C@@H](OC(=O)c2cc(O)c(O)c(OC(=O)c3cc(O)c(O)c(O)c3)c2)[C@@H]1OC(=O)c1cc(O)c(O)c(OC(=O)c2cc(O)c(O)c(O)c2)c1)c1cc(O)c(O)c(OC(=O)c2cc(O)c(O)c(O)c2)c1`, the Potency is 15.8 µM (active).
As to `O=C(O)[C@@H]1C[C@H](CP(=O)(O)O)CCN1`, the “activity, negative = inhibition” value was 0.187%.
Regarding `CO/N=C(\C(=O)N[C@@H]1C(=O)N2C(C(=O)O)=C(CSc3nnnn3C)CS[C@H]12)c1csc(N)n1`, the “activity, negative = inhibition” value is -0.199%.
Same read-out and setting: in the case of `CC/C=C\C/C=C\C/C=C\C/C=C\C/C=C\CCCC(=O)O` it was -8.55%; in that of `CC(C)=CCC/C(C)=C/CC/C(C)=C/CC/C=C(\C)CC/C=C(\C)CCC=C(C)C`, -6.72%; in that of `N=C(N)c1ccc(/C=C/c2ccc(C(=N)N)cc2O)cc1`, -26.7%.
The same measure, in the same setting: the same measure for `C=CC1=C(C(=O)O)N2C(=O)[C@@H](NC(=O)/C(=N\O)c3csc(N)n3)[C@H]2SC1` (stereo in doubt): -35.3%.
As for `C/C=C/C=C/C(=O)O`, the “activity, negative = inhibition” value was -24%.
Consider `CC(O)[C@@H]1NC(=O)[C@H](Cc2ccccc2)NC(=O)[C@H](C(C)O)NC(=O)[C@H](CCCCN)NC(=O)[C@H](Cc2c[nH]c3ccccc23)NC(=O)[C@H](Cc2ccccc2)NC(=O)[C@H](Cc2ccccc2)NC(=O)[C@H](CC(N)=O)NC(=O)[C@H](CCCCN)NC(=O)[C@@H](NC(=O)CNC(=O)[C@H](C)N)CSSC[C@@H](C(=O)O)NC(=O)[C@H](CO)NC1=O` (stereo partly drawn), for which the “activity, negative = inhibition” value was -17.9%.

The record behind these values is PubChem BioAssay (NCATS).
